Assay outcomes: PubChem, several laboratories
Most compounds without a hit are left out; they make up all but 1.6% or so of the library.
MEX-5 binding: C. elegans MEX-5 TCR-2 RNA binding activity; MEX-5/FITC-TCR2 RNA binding, fluorescence polarization; hits give low values; activity score (negative = inhibition of binding), % at 10 µM; 300,000 tested, 0.38% active; AID 1832;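 active = inhibition past about -25% in most replicates, and total fluorescence under double the plate's negative control median, limit read from the data; inconclusive = replicates evenly split on the limit, or fluorescence at least double controls; inactive = too little inhibition in most replicates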
Target sequence (Q9XUB2 whole entry, looked up): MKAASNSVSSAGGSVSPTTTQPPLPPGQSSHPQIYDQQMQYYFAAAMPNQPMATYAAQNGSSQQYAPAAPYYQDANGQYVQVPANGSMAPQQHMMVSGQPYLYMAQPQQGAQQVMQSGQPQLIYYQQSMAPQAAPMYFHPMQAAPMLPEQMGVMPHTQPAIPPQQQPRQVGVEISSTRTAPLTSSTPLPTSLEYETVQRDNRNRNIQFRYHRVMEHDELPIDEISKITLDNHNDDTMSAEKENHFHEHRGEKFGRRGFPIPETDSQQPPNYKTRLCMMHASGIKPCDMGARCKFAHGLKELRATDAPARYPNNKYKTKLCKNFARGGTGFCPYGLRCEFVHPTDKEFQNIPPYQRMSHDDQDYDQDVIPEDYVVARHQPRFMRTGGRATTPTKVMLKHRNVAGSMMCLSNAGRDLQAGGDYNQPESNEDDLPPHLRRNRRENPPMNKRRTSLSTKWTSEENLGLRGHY
PME-1 primary: blocks human protein phosphatase methylesterase 1. Q9Y570. recombinant PME-1, FP-Rh probe fluorescence polarization. inhibition, % at 5.9 µM. 320,000 tested, 0.53% active;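 active = inhibition above the campaign mean of all compounds plus 3 SD, cut at about 26% in these data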;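 also: competitive labeling of PME-1 active site by serine hydrolase directed probe; inhibitors block probe labeling so polarization falls and inhibition rises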
PREPL inh: inhibitors of human prolyl oligopeptidase-like enzyme PREPL; recombinant PREPL, fluorescence polarization activity-based probe; inhibition, % at 5.96 µM; 320,000 tested, 0.68% active; in the data active = inhibition above about 43%
LYPLA2 inh: LYPLA2 (human) inhibition in PME1 counter-screen | recombinant LYPLA2, FP-Rh probe fluorescence polarization | inhibition, % at 5.9 µM | 320,000 tested, 0.38% active | AID 2177;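 active = inhibition above the screen-wide mean plus 3 SD, limit set per campaign, cut at about 26% in these data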
Target sequence (O95372 whole entry, looked up): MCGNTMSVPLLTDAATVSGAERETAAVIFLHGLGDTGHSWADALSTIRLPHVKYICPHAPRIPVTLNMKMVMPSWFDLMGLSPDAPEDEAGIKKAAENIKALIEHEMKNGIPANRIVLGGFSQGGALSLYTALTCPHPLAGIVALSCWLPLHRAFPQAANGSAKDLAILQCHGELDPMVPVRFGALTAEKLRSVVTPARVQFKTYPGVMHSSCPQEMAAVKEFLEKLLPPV
LYPLA1 counter: LYPLA1 (human) inhibition in PME1 counter-screen; 320,000 tested, 0.16% active; recombinant LYPLA1, FP-Rh probe fluorescence polarization; inhibition, % at 5.9 µM; O75608;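 active = inhibition above the mean of all tested compounds plus 3 SD, set per campaign, cut at about 14% in these data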;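 also: inhibitors block serine hydrolase probe labeling of LYPLA1 so polarization falls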
Fam108B inh: Fam108B inhibition, counter-screen for RBBP9 inhibitors; recombinant Fam108B, FP-Rh probe fluorescence polarization; inhibition, % at 9.51 µM; 300,000 tested, 0.33% active; AID 1947;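 active = inhibition above the screen mean inhibition plus 3 SD, computed separately per campaign, cut at about 18% in these data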;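 also: inhibitors lower polarization as less probe binds the enzyme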
LYPLA1 conf: counter-screen for PME1 inhibitors: confirmation of human LYPLA1 inhibitors; shares compounds with LYPLA1 counter; AID 2233; inhibition, % at 5.9 µM; recombinant LYPLA1, FP-Rh probe fluorescence polarization; 480 tested, 69% active;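 active = mean inhibition across replicates above the hit cutoff set in the primary screen, cut at about 15% in these data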;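 also: loss of FP-Rh probe labeling of LYPLA1 seen as lower polarization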
LYPLA2 conf: LYPLA2 (human) inhibition, confirmation counter-screen | inhibition, % at 5.9 µM | AID 2232 | recombinant LYPLA2, FP-Rh probe fluorescence polarization | shares compounds with LYPLA2 inh | 1,100 tested, 72% active;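 active = mean inhibition across replicates above the hit cutoff set in the primary screen, cut at about 26% in these data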;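 also: blocked labeling of the enzyme by serine hydrolase FP-Rh probe lowers polarization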
Hits are given with their value; i = inactive; ? = inconclusive; nt = no result given.

SMILES | MEX-5 binding | PME-1 primary | PREPL inh | LYPLA2 inh | LYPLA1 counter | Fam108B inh | LYPLA1 conf | LYPLA2 conf
Clc1cccc(N2CCN(CCNc3nc4ccccc4n4cnnc34)CC2)c1 | i | i | i | 67 | 17 | i | 32 | 62
COc1ccc(-n2nc(C(=O)NCC(=O)N3CCN(Cc4ccccc4)CC3)c3ccccc3c2=O)cc1 | i | i | i | 69 | 43 | i | 47 | 67
CCn1c(SCC(=O)NCCc2ccc(F)cc2)nnc1-c1cccs1 | i | i | i | i | i | i | nt | nt
CCOC(=O)CCc1c(C)nc(SCc2ccc(C(=O)O)cc2)c(C#N)c1C | i | i | i | 43 | 20 | i | 39 | 59
O=C(Nc1cccc(S(=O)(=O)C(F)F)c1)c1ccc(S(=O)(=O)N2CCOCC2)cc1 | i | i | i | i | i | i | nt | nt
CC(=O)N1CCN(C(=O)c2ccc3c(c2)OCO3)CC1 | nt | nt | i | nt | nt | nt | nt | nt
O=C(CSc1nnc(-c2ccc(F)cc2)n1CC1CCCO1)NCc1ccco1 (stereo not drawn) | i | i | i | i | i | i | nt | nt
O=[N+]([O-])c1cccc(/C=N/N2CCN(Cc3ccc(Cl)cc3)CC2)c1 | i | i | i | 41 | 29 | i | 37 | 53
O=C(CSCc1ccccc1Br)Nc1ccccc1 | i | i | i | 37 | 16 | i | 32 | 47
CCCCC(=Nc1ccc(N)cc1)C1=C(O)C(C(=O)OC)C(C)(C)CC1=O (stereo not drawn) | i | 41 | i | 28 | 23 | i | i | i
Nc1nc(NCc2ccco2)nc(N2CCN(Cc3ccccc3)CC2)c1[N+](=O)[O-] | i | i | i | 48 | 29 | i | 42 | 48
COc1ccc(S(=O)(=O)N(C)CC(=O)N2CCN(c3ccc(F)cc3)CC2)cc1OC | i | i | i | 37 | 22 | i | 21 | 33
O=C(CCN1CCN(c2ccc([N+](=O)[O-])cc2)CC1)c1ccc(Cl)cc1 | i | i | i | 73 | 37 | i | 47 | 79
Nc1nc(-c2c[nH]c3ccccc23)cs1 | i | i | i | i | i | i | nt | nt
N#Cc1c(N)nc(SCc2ccncc2)c(C#N)c1-c1cccs1 | ? | i | i | 42 | 39 | i | 41 | 43
Cn1cc([N+](=O)[O-])c(C(=O)N/N=C/c2ccc3c(c2)OCO3)n1 | i | i | i | i | i | i | nt | nt
Cc1ccc(S(=O)(=O)NCc2ccc(C(=O)N3CCN(Cc4ccccc4)CC3)cc2)cc1 | i | i | i | i | i | i | nt | nt
COc1ccc(CC(C)N2CCN(c3cccc(C(F)(F)F)c3)CC2)cc1OC (stereo not drawn) | i | i | i | 31 | 25 | i | 32 | 35
Cc1occc1-c1nnc(SCC(=O)c2ccc(Cl)cc2)n1CC1CCCO1 (stereo not drawn) | i | i | i | i | i | i | nt | nt
Cc1[nH]c2ccccc2c1C(=O)CN1CCN(C/C=C/c2ccccc2)CC1 | i | i | i | 56 | 31 | i | 31 | 54
O=C(CCNC(=O)c1ccco1)NCCc1ccc(Cl)cc1 | i | nt | nt | nt | nt | nt | nt | nt
O=C(N/N=C/c1ccncc1)c1ccc(-n2cccc2)cc1 | i | i | i | i | i | i | nt | nt
Cc1ccc(NS(=O)(=O)c2cccc(C(=O)N3CCN(c4ncccn4)CC3)c2)cc1 | nt | 31 | i | 50 | 24 | nt | i | i
NS(=O)(=O)c1ccc(CCNC(=O)c2cc([N+](=O)[O-])ccc2N2CCCCC2)cc1 | i | i | i | 30 | 78 | i | 77 | i
CCOC(=O)c1ccc(NC(=O)c2cc(F)c(F)cc2Cl)cc1 | i | i | i | i | i | i | nt | nt
SMILES | MEX-5 binding | PME-1 primary | PREPL inh | LYPLA2 inh | LYPLA1 counter | Fam108B inh | LYPLA1 conf | LYPLA2 conf
O=C(COC(=O)c1ccc(Cl)nc1)c1ccc2c(c1)OCCO2 | i | i | i | i | i | i | nt | nt
COc1ccc(C(CNC(=O)COc2ccc(-c3ccccc3)cc2)N2CCOCC2)cc1 (stereo not drawn) | i | i | i | 44 | 45 | i | 57 | 45
CN1/C(=C\C=Nc2ccc3ccccc3c2)C(C)(C)c2ccccc21 | nt | i | i | i | i | i | nt | nt
O=C1N(Cc2cccnc2)C[C@@H]2C[C@@H](c3ccc(C(F)(F)F)cc3)N3CCC[C@@]123 | i | i | i | i | i | i | nt | nt
COc1ccc(N2CCN(C(=O)CNC(=O)c3cn(-c4ccccc4OC)c(=O)c4ccccc34)CC2)cc1 | i | i | i | 76 | 15 | i | 26 | 81
CC(=O)N1CCC2(CC1)C/C(=N\NC(=S)Nc1ccccc1C)c1cc(O)ccc1O2 | i | i | i | 48 | 17 | i | 29 | 55
CCSC1=NCCN1C(=O)c1ccc(S(=O)(=O)N(C)C)cc1 | i | i | i | i | i | i | nt | nt
COc1ccc(NC(=O)COC(=O)c2c(-c3ccccc3)noc2C)cc1 | i | i | i | i | i | i | nt | nt
Cc1c(Br)c([N+](=O)[O-])nn1CC(=O)Nc1ccc(Cc2ccncc2)cc1 | i | i | i | 59 | 23 | i | 35 | 67
COc1ccc(-n2nc(C(=O)NCC(=O)N3CCN(Cc4ccc5c(c4)OCO5)CC3)c3ccccc3c2=O)cc1OC | i | i | i | 74 | 50 | i | 63 | 82
Cc1ccc(C(=O)O)cc1NC(=O)Nc1cccc2ccccc12 | i | i | i | i | i | i | nt | nt
CCOC(=O)CSc1nnc(CSc2nc3sc4c(c3c(=O)[nH]2)CCCC4)n1-c1ccccc1 | i | i | i | 77 | 16 | i | 15 | 80
CC(=O)c1cccc(OC(=O)c2cc(S(=O)(=O)N3CCOCC3)ccc2N2CCCC2)c1 | nt | i | i | i | i | nt | nt | nt
Cc1ccc(O)c(NC(=O)c2ccc3c(c2)C(=O)N(CC(C)C)C3=O)c1 | i | i | i | i | i | i | nt | nt
COc1cc(/C=N/NC(=S)Nc2cccnc2)cc(OC)c1OC | i | i | i | i | i | i | nt | nt
O=C(CCS(=O)(=O)c1ccc(F)cc1)Nc1ccc(N2CCN(Cc3ccccc3)CC2)cc1 | nt | i | i | i | i | nt | nt | nt
O=C(Nc1ccc2oc(-c3cccnc3)nc2c1)c1ccc2c(c1)OCCO2 | i | i | i | 47 | 21 | i | 53 | 49
OC(CN1CCN(c2cccc(C(F)(F)F)c2)CC1)c1c[nH]c2ccccc12 (stereo not drawn) | i | i | i | 57 | 23 | i | 30 | 49
CC1CCCN(C(=O)c2ccc3c(c2)OCO3)C1 (stereo not drawn) | i | i | i | i | i | i | nt | nt
COc1cc(/C=C(/C#N)C(=O)Nc2ccccc2)ccc1OCc1ccc(C(=O)O)cc1 | i | i | i | i | i | i | nt | nt
COc1ccc(-n2nc3c(N4CCC(C(=O)NCc5ccco5)CC4)nnc(C)c3c2C)cc1 | i | i | i | i | i | i | nt | nt
